# Source: ChEMBL document CHEMBL3988442, “University of Dundee, Small-Polar-MMV Screening Library” (2021)
# Tests used:
# [1] = biological target: T1, Aspartate--tRNA(Asp/Asn) ligase (Mycobacterium tuberculosis (strain ATCC 25618 / H37Rv)) (UniProt P9WFW3); experiment: Assay for Asp RNA synthetase-1 from Mycobacterium tuberculosis; format: functional; design: scale not given: direction of the effect not stated beside the values; details: 30 µM; note: in the data most compounds retested in dose-response had high values
# T1 sequence (whole entry): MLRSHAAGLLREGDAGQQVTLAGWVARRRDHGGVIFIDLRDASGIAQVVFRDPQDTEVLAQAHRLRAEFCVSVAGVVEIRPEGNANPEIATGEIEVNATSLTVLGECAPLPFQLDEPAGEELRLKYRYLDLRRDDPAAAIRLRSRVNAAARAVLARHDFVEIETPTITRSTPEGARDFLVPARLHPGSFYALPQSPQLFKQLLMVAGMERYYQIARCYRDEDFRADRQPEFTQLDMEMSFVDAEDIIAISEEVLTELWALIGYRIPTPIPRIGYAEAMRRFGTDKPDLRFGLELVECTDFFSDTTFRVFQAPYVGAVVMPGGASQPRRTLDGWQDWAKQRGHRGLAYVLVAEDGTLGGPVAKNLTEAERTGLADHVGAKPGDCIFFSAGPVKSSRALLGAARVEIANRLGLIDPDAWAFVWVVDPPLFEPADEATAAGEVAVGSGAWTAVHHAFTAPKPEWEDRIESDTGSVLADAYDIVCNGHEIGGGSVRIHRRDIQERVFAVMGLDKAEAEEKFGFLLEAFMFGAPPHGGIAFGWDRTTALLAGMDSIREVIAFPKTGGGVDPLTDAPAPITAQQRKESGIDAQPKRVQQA
# [2] = biological target: Shiga toxin 2 (Escherichia coli O157:H7) (UniProt P09385+P09386); experiment: E. coli 0.157:H7 Shiga Toxin SOP - stx2 screening assay; format: functional; design: scale not given: direction of the effect not stated beside the values; details: 30 µM
Structure (SMILES),Percent Effect [1] [%],Percent Effect [2] [%]
Cc1cc(C)n(CC2CCCN2CC(=O)N(C)Cc2cnn(C)c2)n1 (configuration not stated),-0.211,21.8
Cc1ccc2cc(C(=O)NCCn3nc4ccccn4c3=O)[nH]c2c1,-5.08,-70.8
COc1cccc(CC(=O)N2CCc3ncnc(NC(C)C)c3CC2)c1,-0.351,-3.19
Cc1cc(C)n(CC(=O)N2CCC(NS(C)(=O)=O)CC2)n1,-2.75,32.8
COCCN(Cc1ccoc1)C(=O)c1ccccc1Cl,2.46,6.17
CCC(C)(C)NC(=O)C1CC(=O)N(CC2CC2)C1 (configuration not stated),5.42,28.9
Cc1nc(-c2ccccc2)sc1C(=O)NCCNc1ncccn1,-2.89,28.3
Cc1noc(C)c1CN1CC2(CCN(C(=O)c3c[nH]cn3)C2)CC1=O (configuration not stated),0.582,-14.1
CCn1cc(NC(=O)C2CCN(CC(=O)N3CCOCC3)CC2)cn1,-3.23,21.6
CNC(=O)c1cc2c(nc1NCC1CC1)CCN(S(=O)(=O)C1CC1)CC2,7.68,-5.47
CC[C@@H]1N(Cc2ccsc2)CCC[C@]12CCC(=O)N2C,-1.82,5.09
Cc1noc(C)c1-c1cccc(CC2CCN(C(=O)c3cc[nH]n3)C2)n1 (configuration not stated),-1.22,4.37
CCOC(=O)[C@]12CCCN(Cc3ccco3)C[C@H]1CN(CCN(C)C)C2,4.07,-6.83
COc1cccc(CNC(=O)CN2CCCCC2Cn2cccn2)c1 (configuration not stated),0.922,20.3
O=S(=O)(C1CC1)N1CC[C@]2(C[C@@H](Oc3ccccn3)CO2)C1,-1.12,-6.89
CC(C)c1nnc2n1CCN(CCCS(=O)(=O)c1ccccc1)C2,-5.16,-15.3
CC(NC(=O)NCc1cccc(N2CCCC2=O)c1)c1ccccc1 (configuration not stated),-1.99,21.2
Cn1nc2c(cc1=O)CN(Cc1nc(C(C)(C)C)no1)CC2,50.6,0.187
COc1ccc(NC(=O)CCc2c(C)nc3cc(O)nn3c2C)cn1,-0.607,-81.2
c1csc(CN2Cc3nccn3CC(Cn3cncn3)C2)n1 (configuration not stated),-2.48,-4.98
O=C(C1CC=CC1)N1C[C@@H]2[C@@H](C1)OCC(=O)N2Cc1cccnc1,1.21,-12.2
COc1ccccc1OCc1cc(C(=O)N2C[C@H](O)[C@@H](N(C)C)C2)n[nH]1,0.529,-9.19
CCOc1ccc(S(=O)(=O)NC(=O)CCC2CCCO2)cc1 (configuration not stated),2.17,23.1

Structure (SMILES),Percent Effect [1] [%],Percent Effect [2] [%]
Cc1nccn1-c1cccc(C2CCCN2S(=O)(=O)N(C)C)n1 (configuration not stated),1.37,-8.96
CN(Cc1ccco1)C(=O)[C@H]1CSCN1C(=O)OC(C)(C)C,-1.74,10.2
CS(=O)(=O)NC[C@]12COC[C@H]1CN(C(=O)c1ccccc1)C2,-2.14,-16.8
Cc1cc(OCC(=O)NS(=O)(=O)c2c(C)noc2C)ccc1Cl,-2.01,13.3
OCC1CCCN1c1cc(N2CCN(c3ccccn3)CC2)ncn1 (configuration not stated),-3.49,32.6
CCOCC(=O)N1C[C@@H]2COC[C@H](c3nc(C)no3)[C@@H]2C1,2.15,-13.8
COCC(=O)N1CCC(c2nccn2CC2CC2)CC1,-0.435,-12.6
CCN(CC1CCCO1)C(=O)Nc1cc(C(=O)OC)ccc1F (configuration not stated),-1.37,15.3
COCC(C)(O)CNC(=O)COc1ccccc1OC (configuration not stated),-4.69,-2.25
COCCN(C)CCN1CC2(CCN(C3CCCOC3)CC2)OC1=O (configuration not stated),3.6,-60.6
CCc1nc(CN2CCN(C(=O)C3CCCCC3)CC2)cs1,-0.656,1.6
CC(C)c1nc(C2CCCN2Cc2ccccc2C#N)no1 (configuration not stated),-6.4,-29.9
Cc1ccc(CN(C)C(=O)CN2CCCC2Cn2cccn2)o1 (configuration not stated),-1.15,-15.7
CCn1cnnc1C1CCN(C(=O)c2ccc(Cl)s2)CC1,-0.371,-7.76
CC(=O)N1CCCN(C(=O)CCc2c(C)noc2C)CC1,-5.26,2.24
CC(C)c1cc(NC(=O)CN2CCCC2Cn2cccn2)on1 (configuration not stated),-1.29,29.8
CC(C)(C)c1nnc(CN2CCOC(Cn3cccn3)C2)o1 (configuration not stated),-6.74,-2.05
Cn1cc(NC(=O)N2CCC(NS(C)(=O)=O)CC2)ccc1=O,57.4,-31.1
COCCN1CCN(C(=O)c2ccncc2F)Cc2cccnc21,-0.348,-48.6
CN1CCN(C(=O)c2ccc(=O)n(C)c2)Cc2ccccc21,-5.51,-29.2
Cc1cc(C)n(CC2CCCN2CC(=O)NC2CCOCC2)n1 (configuration not stated),-3.04,-26.7
Cn1cccc1C(CNC(=O)c1ccc(F)cc1F)N1CCCCCC1 (configuration not stated),1.24,-33.8
CCOc1ncccc1NC(=O)N1CCCCCC1,7.43,-2.38
